Experimental data from PubChem BioAssay AID1159580 (chemical genetic matrix, 2015).
Where “and” joins values, the source holds several entries; their conditions need not be identical. Equal values may be shown once. The whole screen tested about 5,500 compounds, of which about 2,000 (36%) were called active. Roughly 18% stayed inconclusive and do not appear here. Cut-off read from the data, not from the text of the source: active = normalized growth mostly below about 0.91 (no sharp cut-off); inconclusive = no clear call, values can overlap the other calls; inactive = mostly above about 0.92. The list shows a part of the results.

Test: chemical genetic growth profiling, strain panel (AID 1159580);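 note: tested at 20 µM; growth read once vehicle control cultures reached saturation at 30 °C; 1 = growth at the plate median or of vehicle wells; lower values mean less growth of the strain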
Conditions: S. cerevisiae deletion strains, growth OD

Measured: normalized growth

CC(C)=CCOc1cc2oc(=O)ccc2cc1O
inactive: locus YAL021C, strain ccr4, hits give low values 0.977 | locus YAL026C, strain drs2, hits give low values 0.919 | locus YAL030W, strain snc1, hits give low values 0.978 | locus YBL061C, strain skt5, hits give low values 0.94 | locus YBR009C, strain hhf1, hits give low values 0.937 | locus YBR021W, strain FUR4, hits give low values 0.876 | locus YBR023C, strain chs3, hits give low values 0.929 | locus YBR171W, strain sec66, hits give low values 0.915 | locus YBR229C, strain ROT2, hits give low values 0.967 | locus YBR231C, strain swc5, hits give low values 0.93 | locus YBR279W, strain paf1, hits give low values 0.962 | locus YCL011C, strain gbp2, hits give low values 0.911 | locus YCL016C, strain dcc1, hits give low values 0.965 | locus YCL029C, strain bik1, hits give low values 0.961 | locus YCL061C, strain MRC1, hits give low values 0.94 | locus YCL069W, strain vba3, hits give low values 0.94 | locus YCR088W, strain abp1, hits give low values 0.957 | locus YDL005C, strain med2, hits give low values 0.956 | locus YDL035C, strain GPR1, hits give low values 0.894 | locus YDL040C, strain nat1, hits give low values 0.951 | locus YDL074C, strain BRE1, hits give low values 0.808 | locus YDL101C, strain DUN1, hits give low values 0.935 | locus YDL185W, strain tfp1, hits give low values 0.965 | locus YDR001C, strain nth1, hits give low values 0.965 | locus YDR069C, strain doa4, hits give low values 0.944 | locus YDR101C, strain arx1, hits give low values 0.919 | locus YDR137W, strain rgp1, hits give low values 0.881 | locus YDR159W, strain sac3, hits give low values 0.881 | locus YDR162C, strain NBP2, hits give low values 0.876 | locus YDR195W, strain ref2 1.02 | locus YDR297W, strain sur2, hits give low values 0.969 | locus YDR334W, strain swr1, hits give low values 0.927 | locus YDR335W, strain msn5, hits give low values 0.968 | locus YDR388W, hits give low values 0.96 | locus YEL003W, strain gim4, hits give low values 0.935 | locus YEL037C, strain rad23, hits give low values 0.941 | locus YEL061C, strain CIN8 (second series), hits give low values 0.938 | locus YEL061C, strain CIN8, hits give low values 0.957 | locus YER015W, strain faa2, hits give low values 0.937 | locus YER016W, strain bim1, hits give low values 0.962 | locus YER110C, hits give low values 0.971 | locus YER111C, strain swi4, hits give low values 0.95 | locus YER155C, strain BEM2, hits give low values 0.962 | locus YFR010W, strain ubp6, hits give low values 0.942 | locus YGL078C, strain dbp3, hits give low values 0.97 | locus YGL167C, strain pmr1, hits give low values 0.939 | locus YGL173C, strain kem1, hits give low values 0.926 | locus YGL227W, strain vid30, hits give low values 0.957 | locus YGL240W, strain doc1, hits give low values 0.886 | locus YGL248W, strain PDE1, hits give low values 0.9 | locus YGR135W, strain pre9, hits give low values 0.915 | locus YHR013C, strain ard1, hits give low values 0.955 | locus YHR027C, strain rpn1, hits give low values 0.956 | locus YHR030C, strain SLT2, hits give low values 0.947 | locus YHR079C, strain IRE1 (second series), hits give low values 0.974 | locus YHR079C, strain IRE1, hits give low values 0.936 | locus YHR094C, strain hxt1, hits give low values 0.97 | locus YHR142W, strain chs7, hits give low values 0.878 | locus YIL073C, strain SPO22, hits give low values 0.975 | locus YIL125W, strain kgd1, hits give low values 0.948 | locus YIR030C, strain dcg1, hits give low values 0.97 | locus YJL092W, strain hpr5, hits give low values 0.927 | locus YJL095W, strain BCK1 (second series), hits give low values 0.948 | locus YJL095W, strain BCK1, hits give low values 0.858 and 0.946 | locus YJL115W, strain asf1, hits give low values 0.949 | locus YJL129C, strain trk1, hits give low values 0.904 | locus YJL134W, strain LCB3, hits give low values 0.963 | locus YJL154C, strain vps35, hits give low values 0.966 | locus YJL164C, strain tpk1, hits give low values 0.974 | locus YJL166W, strain qcr8, hits give low values 0.94 | locus YJL168C, strain set2, hits give low values 0.977 | locus YJL187C, strain SWE1 (second series), hits give low values 0.889 | locus YJL187C, strain SWE1, hits give low values 0.951 | locus YJR066W, strain TOR1, hits give low values 0.92 | locus YKL009W, strain mrt4, hits give low values 0.916 | locus YKL068W, hits give low values 0.97 | locus YKL085W, strain MDH1 (second series), hits give low values 0.959 | locus YKL085W, strain MDH1, hits give low values 0.959 | locus YKL160W, strain elf1, hits give low values 0.981 | locus YKL190W, strain CNB1, hits give low values 0.953 | locus YKR026C, strain gcn3, hits give low values 0.927 | locus YKR091W, strain srl3, hits give low values 0.96 | locus YLL001W, strain dnm1, hits give low values 0.964 | locus YLL026W, hits give low values 0.941 | locus YLL041C, strain sdh2, hits give low values 0.934 | locus YLR027C, strain aat2, hits give low values 0.939 | locus YLR058C, strain SHM2, hits give low values 0.905 | locus YLR102C, strain apc9, hits give low values 0.974 | locus YLR113W, strain HOG1, hits give low values 0.977 | locus YLR221C, strain rsa3, hits give low values 0.916 | locus YLR258W, strain gsy2, hits give low values 0.951 | locus YLR262C, strain YPT6 (second series), hits give low values 0.956 | locus YLR268W, strain sec22, hits give low values 0.9 | locus YLR342W, strain FKS1, hits give low values 0.946 | locus YLR357W, strain rsc2, hits give low values 0.952 | locus YLR370C, strain arc18, hits give low values 0.925 | locus YLR371W, strain rom2, hits give low values 0.934 | locus YLR384C, strain iki3, hits give low values 0.966 | locus YML016C, strain PPZ1, hits give low values 0.948 | locus YML120C, strain ndi1, hits give low values 0.953 | locus YML124C, strain tub3, hits give low values 0.949 | locus YMR058W, strain fet3, hits give low values 0.934 | locus YMR078C, strain ctf18, hits give low values 0.963 | locus YMR125W, strain sto1, hits give low values 0.956 | locus YMR129W, hits give low values 0.961 | locus YMR205C, strain PFK2, hits give low values 0.934 | locus YMR231W, strain pep5, hits give low values 0.929 | locus YNL067W, strain RPL9B, hits give low values 0.912 | locus YNL128W, strain TEP1, hits give low values 0.929 | locus YNL183C, strain NPR1, hits give low values 0.923 | locus YNL209W, strain ssb2, hits give low values 0.971 | locus YNL248C, strain rpa49, hits give low values 0.98 | locus YNL250W, strain rad50, hits give low values 1 | locus YNL271C, strain bni1, hits give low values 0.97 | locus YNL298W, strain CLA4, hits give low values 0.955 | locus YNL322C, strain KRE1 (second series), hits give low values 0.928 | locus YNR049C, strain mso1, hits give low values 0.942 | locus YNR052C, strain pop2, hits give low values 0.997 | locus YOL012C, strain htz1 0.93 | locus YOR001W, strain rrp6, hits give low values 0.906 | locus YOR061W, strain CKA2, hits give low values 0.959 | locus YOR069W, strain VPS5, hits give low values 0.951 | locus YOR070C, strain gyp1, hits give low values 0.947 | locus YOR080W, strain dia2, hits give low values 0.947 | locus YOR083W, strain WHI5, hits give low values 0.977 | locus YOR106W, strain vam3, hits give low values 0.94 | locus YOR136W, strain idh2, hits give low values 0.957 | locus YOR144C, strain elg1, hits give low values 0.945 | locus YOR231W, strain MKK1, hits give low values 0.924 | locus YOR265W, strain rbl2, hits give low values 0.949 | locus YOR270C, strain vph1, hits give low values 0.799 | locus YOR290C, strain snf2, hits give low values 0.917 | locus YOR316C, strain cot1, hits give low values 0.973 | locus YPL078C, strain atp4, hits give low values 0.962 | locus YPL106C, strain sse1, hits give low values 0.908 | locus YPL240C, strain hsp82, hits give low values 0.937 | locus YPL241C, strain CIN2, hits give low values 0.963 | locus YPL256C, strain CLN2, hits give low values 0.906 | locus YPR119W, strain clb2, hits give low values 0.971 | locus YPR141C, strain kar3, hits give low values 0.974 | locus YPR167C, strain met16, hits give low values 0.942
active: locus YDL192W, strain arf1, hits give low values 0.879 | locus YDR318W, strain mcm21, hits give low values 0.902 | locus YDR392W, strain spt3, hits give low values 0.706 | locus YDR502C, strain sam2, hits give low values 0.909 | locus YER155C, strain BEM2 (second series), hits give low values 0.685 | locus YER167W, strain BCK2, hits give low values 0.881 | locus YGL086W, strain mad1, hits give low values 0.882 | locus YGL253W, strain hxk2, hits give low values 0.899 | locus YGR252W, strain gcn5, hits give low values 0.713 | locus YHR129C, strain ARP1, hits give low values 0.918 | locus YHR200W, strain rpn10, hits give low values 0.895 | locus YIL066C, strain RNR3, hits give low values 0.85 | locus YKR001C, strain vps1, hits give low values 0.662 | locus YLR039C, strain RIC1, hits give low values 0.647 | locus YLR320W, strain mms22, hits give low values 0.848 | locus YLR330W, strain CHS5, hits give low values 0.839 | locus YLR418C, strain cdc73, hits give low values 0.753 | locus YML032C, strain rad52, hits give low values 0.895 | locus YMR223W, strain ubp8, hits give low values 0.894 | locus YMR307W, strain GAS1, hits give low values 0.596 | locus YNL071W, strain lat1, hits give low values 0.898 | locus YNL233W, strain BNI4, hits give low values 0.792 | locus YNL307C, strain MCK1, hits give low values 0.786 | locus YOL147C, strain pex11, hits give low values 0.885 | locus YOR184W, strain ser1, hits give low values 0.72 | locus YPL051W, strain arl3, hits give low values 0.895 | locus YPR163C, strain tif3, hits give low values 0.849 | strain wtn01, hits give low values 0.877
